Data as given in PubChem BioAssay (NCATS).
Records with an inconclusive call do not appear. Calls of active or inactive are those of the source. The call rests on the fitted dose curve; in most records, active means well fitted curve in the direction sought with a large enough effect; inconclusive means small, poorly fitted or top-dose-only effect, or another doubt; inactive means no such curve, though single readings can be large; an effect the other way counts as inactive or inconclusive.

Assays:
[1] = qHTS of pediatric cancer cell lines to identify multiple opportunities for drug repurposing: Primary screen for DAOY cells (AID 1347090);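 further: series mostly up to about 46 µM; plate controls were DMSO for no effect and bortezomib for full effect; nearly all actives have a fitted effect of over 55% in size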
Procedure, shortened: (§1)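 Eight- or eleven-point concentration series, 48 h treatment at 37 degrees C in growth media; readout CellTiter-Glo luminescence. Potency and efficacy were taken from the concentration-response curves.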

[2] = qHTS of pediatric cancer cell lines to identify multiple opportunities for drug repurposing: Primary screen for SJ-GBM2 cells (AID 1347091);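 further: plate controls were DMSO neutral control for no effect and bortezomib for full effect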
Procedure, shortened: as §1

[3] = qHTS of pediatric cancer cell lines to identify multiple opportunities for drug repurposing: Primary screen for A673 cells (AID 1347092); further: on the % scale 0 is the no-effect control and ±100 the full control effect; nearly all actives have a fitted effect of over 45% in size
Procedure, shortened: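 A673 cells (500-1,000 cells/well) were treated 48 hours at 37 degrees C with compounds at 11-point (0.78 nM to 46 µM) or 8-point (0.59 nM to 46 µM) dilutions. Viability read by CellTiter-Glo luminescence; concentration-response curves fitted.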

[4] = qHTS of pediatric cancer cell lines to identify multiple opportunities for drug repurposing: Primary screen for SK-N-MC cells (AID 1347093);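 further: series mostly up to about 46 µM; plate controls were DMSO neutral control for no effect and bortezomib for full effect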
Procedure, shortened: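 Metabolically active cells were quantified by ATP-dependent luminescence (CellTiter-Glo, 15 min at room temperature) following 48 h treatment. Cells had been plated at 500-1,000 per well and settled for 5 h beforehand.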

[5] = qHTS of pediatric cancer cell lines to identify multiple opportunities for drug repurposing: Primary screen for BT-37 cells (AID 1347094);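 further: series mostly up to about 57 µM; plate controls were DMSO for no effect and bortezomib for full effect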
Procedure, shortened: (§2)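 500-1,000 cells/well; 5 h pre-incubation 37 °C/5% CO2; compound pinned; 48 h; CellTiter-Glo, 15 min RT; luminescence. MIPE 11-pt from 0.78 nM, NPC 8-pt from 0.59 nM final. Bortezomib 2.3 µM final as positive control.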

[6] = qHTS of pediatric cancer cell lines to identify multiple opportunities for drug repurposing: Primary screen for NB-EBc1 cells (AID 1347095);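 further: plate controls were DMSO neutral control for no effect and bortezomib for full effect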
Procedure, shortened: as §2

[7] = qHTS of pediatric cancer cell lines to identify multiple opportunities for drug repurposing: Primary screen for U-2 OS cells (AID 1347096);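 further: plate controls were DMSO wells for no effect and bortezomib positive control wells for full effect; nearly all actives have a fitted effect of over 50% in size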
Procedure, shortened: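 Cells (500-1,000/well) in growth media were settled 5 h at 37 degrees C, then given compounds for 48 h. Viability was read as CellTiter-Glo luminescence. Primary runs used MIPE at 11 points (0.78 nM-46 µM) and NPC at 8 points (0.59 nM-46 µM); follow-ups used 11 points.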

[8] = qHTS of pediatric cancer cell lines to identify multiple opportunities for drug repurposing: Primary screen for Saos-2 cells (AID 1347097); further: on the % scale 0 is the no-effect control and ±100 the full control effect; nearly all actives have a fitted effect of over 40% in size
Procedure, shortened: as §2

[9] = qHTS of pediatric cancer cell lines to identify multiple opportunities for drug repurposing: Primary screen for SK-N-SH cells (AID 1347098);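 further: DMSO served as neutral control and bortezomib at 2.3 µM as positive control; on the % scale 0 is the no-effect control and ±100 the full control effect; nearly all actives have a fitted effect of over 65% in size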
Procedure, shortened: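 Cells (500-1,000/well) rested 5 h, then received compounds for 48 h; metabolically active cells were measured by CellTiter-Glo luminescence. Final concentrations spanned up to 46 µM (MIPE, 11-point) or 0.59 nM-46 µM (NPC, 8-point) in primary screens, 11-point in follow-ups.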

[10] = qHTS of pediatric cancer cell lines to identify multiple opportunities for drug repurposing: Primary screen for NB1643 cells (AID 1347099);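 further: plate controls were DMSO neutral control for no effect and bortezomib positive control for full effect; nearly all actives have a fitted effect of over 50% in size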
Procedure, shortened: as §2

CC(=O)Oc1c(C)c(C)c2c(c1C)CC[C@@](C)(CCC[C@H](C)CCC[C@H](C)CCCC(C)C)O2
inactive: Potency [1] | Potency [2] | Potency [3] | Potency [4] | Potency [5] | Potency [6] | Potency [7] | Potency [8] | Potency [9] | Potency [10]

CN(C)CCCO[C@@H]1[C@H]2OC(C)(C)O[C@H]2O[C@@H]1C(O)CO (stereo partly specified)
inactive: Potency [1] | Potency [2] | Potency [3] | Potency [4] | Potency [5] | Potency [6] | Potency [7] | Potency [8] | Potency [9] | Potency [10]

NC(=O)c1ncn([C@@H]2O[C@H](CO)[C@@H](O)[C@H]2O)c1N
inactive: Potency [1] | Potency [2] | Potency [3] | Potency [4] | Potency [5] | Potency [6] | Potency [7] | Potency [8] | Potency [9] | Potency [10]

NCCNCCNCCN
inactive: Potency [1] | Potency [2] | Potency [3] | Potency [4] | Potency [5] | Potency [6] | Potency [7] | Potency [8] | Potency [9] | Potency [10]

CCCCC(CC)COC(=O)c1ccccc1O (stereo unspecified)
inactive: Potency [1] | Potency [2] | Potency [3] | Potency [4] | Potency [5] | Potency [6] | Potency [7] | Potency [8] | Potency [9] | Potency [10]

CCn1cc(C(=O)O)c(=O)c2cnc(N3CCNCC3)nc21
inactive: Potency [1] | Potency [2] | Potency [3] | Potency [4] | Potency [5] | Potency [6] | Potency [7] | Potency [8] | Potency [9] | Potency [10]

Cc1cccc(Nc2cc(Cl)nc(SCC(=O)O)n2)c1C
inactive: Potency [1] | Potency [2] | Potency [3] | Potency [4] | Potency [5] | Potency [6] | Potency [7] | Potency [8] | Potency [9] | Potency [10]

NC(CSCC(=O)O)C(=O)O (stereo unspecified)
inactive: Potency [1] | Potency [2] | Potency [3] | Potency [4] | Potency [5] | Potency [6] | Potency [7] | Potency [8] | Potency [9] | Potency [10]

CN1[C@@H]2CC[C@H]1CC(OC(=O)C(O)c1ccccc1)C2 (stereo partly specified)
inactive: Potency [1] | Potency [2] | Potency [3] | Potency [4] | Potency [5] | Potency [6] | Potency [7] | Potency [8] | Potency [9] | Potency [10]

CC(C)(O)c1ccccc1CC[C@@H](SCC1(CC(=O)O)CC1)c1cccc(/C=C/c2ccc3ccc(Cl)cc3n2)c1
inactive: Potency [1] | Potency [2] | Potency [3] | Potency [4] | Potency [5] | Potency [6] | Potency [7] | Potency [8] | Potency [9] | Potency [10]

C[C@H](N)[C@H](O)c1cccc(O)c1
inactive: Potency [1] | Potency [2] | Potency [3] | Potency [4] | Potency [5] | Potency [6] | Potency [7] | Potency [8] | Potency [9] | Potency [10]

CC1(C)CO[C@@H](CC(=O)O)CN1
inactive: Potency [1] | Potency [2] | Potency [3] | Potency [4] | Potency [5] | Potency [6] | Potency [7] | Potency [8] | Potency [9] | Potency [10]

COc1ccccc1O
inactive: Potency [1] | Potency [2] | Potency [3] | Potency [4] | Potency [5] | Potency [6] | Potency [7] | Potency [8] | Potency [9] | Potency [10]

CCN(CC)CCNC(C(=O)OCCC(C)C)c1ccccc1 (stereo unspecified)
inactive: Potency [1] | Potency [2] | Potency [3] | Potency [4] | Potency [5] | Potency [6] | Potency [7] | Potency [8] | Potency [9] | Potency [10]

N[C@H](C(=O)O)c1ccc(O)cc1
inactive: Potency [1] | Potency [2] | Potency [3] | Potency [4] | Potency [5] | Potency [6] | Potency [7] | Potency [8] | Potency [9] | Potency [10]

CC(O)CN(CCN(CC(C)O)CC(C)O)CC(C)O (stereo unspecified)
inactive: Potency [1] | Potency [2] | Potency [3] | Potency [4] | Potency [5] | Potency [6] | Potency [7] | Potency [8] | Potency [9] | Potency [10]

O=C1c2c(O)cccc2Cc2cccc(O)c21
inactive: Potency [1] | Potency [2] | Potency [3] | Potency [4] | Potency [5] | Potency [6] | Potency [7] | Potency [8] | Potency [9] | Potency [10]

C[C@@H]1CN(c2c(F)c(F)c3c(=O)c(C(=O)O)cn(C4CC4)c3c2F)C[C@H](C)N1
inactive: Potency [1] | Potency [2] | Potency [3] | Potency [4] | Potency [5] | Potency [6] | Potency [7] | Potency [9] | Potency [10]

N[C@@H](CSSC[C@H](N)C(=O)O)C(=O)O
inactive: activity change, negative = cytotoxic [1] 14.8% [at 0.597 µM] | activity change, negative = cytotoxic [2] 12.9% [at 0.597 µM] | activity change, negative = cytotoxic [3] -1.55% [at 0.597 µM] | activity change, negative = cytotoxic [4] -7.24% [at 0.597 µM] | activity change, negative = cytotoxic [5] 3.9% [at 0.745 µM] | activity change, negative = cytotoxic [6] -0.714% [at 0.597 µM] | activity change, negative = cytotoxic [7] 6.12% [at 0.597 µM] | activity change, negative = cytotoxic [8] -6.38% [at 0.597 µM] | activity change, negative = cytotoxic [10] -5.83% [at 0.597 µM]

CN(C)CCOC(C)(c1ccccc1)c1ccccn1 (stereo unspecified)
inactive: Potency [1] | Potency [2] | Potency [3] | Potency [4] | Potency [5] | Potency [6] | Potency [7] | Potency [8] | Potency [9] | Potency [10]

CC(=O)NC(Cc1ccccc1)C(=O)O (stereo unspecified)
inactive: Potency [1] | Potency [2] | Potency [3] | Potency [4] | Potency [5] | Potency [6] | Potency [7] | Potency [9] | Potency [10]

Cc1cc2nc3c(=O)[nH]c(=O)nc-3n(C[C@H](O)[C@H](O)[C@H](O)CO)c2cc1C
inactive: Potency [1] | Potency [2] | Potency [3] | Potency [4] | Potency [5] | Potency [6] | Potency [7] | Potency [9] | Potency [10]
